The record followed here is ChEMBL document CHEMBL1961873, “Compounds: GSK PKIS; Assays: Nanosyn kinase panel” (2012).

The target in test [1] is SRSF protein kinase 1 (Homo sapiens) (UniProt Q96SB4). To be noted: at 0.1 µM.
Test [2] has the same target. As to conditions: at 1 µM.
Test [3] deals with Phosphatidylinositol 4,5-bisphosphate 3-kinase catalytic subunit alpha isoform (Homo sapiens) (UniProt P42336). As to conditions: at 0.1 µM.
Test [4] has the same target. As to conditions: at 1 µM.
The target in test [5] is T1, Phosphatidylinositol 4,5-bisphosphate 3-kinase catalytic subunit delta isoform (Homo sapiens) (UniProt O00329).
T1 sequence (whole entry): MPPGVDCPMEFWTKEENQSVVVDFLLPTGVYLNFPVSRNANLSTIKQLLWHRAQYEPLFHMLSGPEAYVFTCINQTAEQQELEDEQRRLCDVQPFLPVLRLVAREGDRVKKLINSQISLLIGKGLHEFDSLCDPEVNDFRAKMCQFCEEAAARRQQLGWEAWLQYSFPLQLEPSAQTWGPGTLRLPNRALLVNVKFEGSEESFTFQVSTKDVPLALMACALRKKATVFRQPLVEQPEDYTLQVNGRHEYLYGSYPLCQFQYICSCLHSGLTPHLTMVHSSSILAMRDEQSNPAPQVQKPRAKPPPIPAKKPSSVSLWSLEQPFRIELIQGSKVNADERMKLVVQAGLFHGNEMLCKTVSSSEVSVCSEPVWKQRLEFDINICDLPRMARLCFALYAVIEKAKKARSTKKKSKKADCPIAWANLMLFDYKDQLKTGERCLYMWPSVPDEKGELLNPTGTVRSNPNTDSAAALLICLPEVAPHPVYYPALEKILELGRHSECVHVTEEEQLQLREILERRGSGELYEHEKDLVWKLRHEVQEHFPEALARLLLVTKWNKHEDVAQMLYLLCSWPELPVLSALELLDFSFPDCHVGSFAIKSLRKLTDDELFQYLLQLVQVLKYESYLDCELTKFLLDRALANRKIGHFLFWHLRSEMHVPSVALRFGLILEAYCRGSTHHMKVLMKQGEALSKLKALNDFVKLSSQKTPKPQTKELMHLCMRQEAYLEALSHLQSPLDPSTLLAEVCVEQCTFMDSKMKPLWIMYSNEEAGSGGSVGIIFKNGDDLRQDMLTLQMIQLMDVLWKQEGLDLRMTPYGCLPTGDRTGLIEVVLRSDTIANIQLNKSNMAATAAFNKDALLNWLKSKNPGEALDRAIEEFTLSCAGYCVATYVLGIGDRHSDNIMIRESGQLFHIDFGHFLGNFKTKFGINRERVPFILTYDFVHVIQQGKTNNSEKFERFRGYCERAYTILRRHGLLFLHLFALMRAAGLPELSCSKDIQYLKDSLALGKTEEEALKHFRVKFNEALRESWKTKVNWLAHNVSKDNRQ
As to conditions: at 0.1 µM.

Test [6] addresses T1, Phosphatidylinositol 4,5-bisphosphate 3-kinase catalytic subunit delta isoform (Homo sapiens). To be noted: at 1 µM.
The target of test [7] is Phosphatidylinositol 4-kinase beta (Homo sapiens) (UniProt Q9UBF8). As to conditions: at 0.1 µM.
For test [8] the target is unchanged. As to conditions: at 1 µM.
Test [9] concerns the target Sphingosine kinase 1 (Homo sapiens) (UniProt Q9NYA1). As to conditions: at 0.1 µM.
Test [10] has the same target. As to conditions: at 1 µM.
The target of test [11] is T2, Sphingosine kinase 2 (Homo sapiens) (UniProt Q9NRA0).
T2 sequence (whole entry): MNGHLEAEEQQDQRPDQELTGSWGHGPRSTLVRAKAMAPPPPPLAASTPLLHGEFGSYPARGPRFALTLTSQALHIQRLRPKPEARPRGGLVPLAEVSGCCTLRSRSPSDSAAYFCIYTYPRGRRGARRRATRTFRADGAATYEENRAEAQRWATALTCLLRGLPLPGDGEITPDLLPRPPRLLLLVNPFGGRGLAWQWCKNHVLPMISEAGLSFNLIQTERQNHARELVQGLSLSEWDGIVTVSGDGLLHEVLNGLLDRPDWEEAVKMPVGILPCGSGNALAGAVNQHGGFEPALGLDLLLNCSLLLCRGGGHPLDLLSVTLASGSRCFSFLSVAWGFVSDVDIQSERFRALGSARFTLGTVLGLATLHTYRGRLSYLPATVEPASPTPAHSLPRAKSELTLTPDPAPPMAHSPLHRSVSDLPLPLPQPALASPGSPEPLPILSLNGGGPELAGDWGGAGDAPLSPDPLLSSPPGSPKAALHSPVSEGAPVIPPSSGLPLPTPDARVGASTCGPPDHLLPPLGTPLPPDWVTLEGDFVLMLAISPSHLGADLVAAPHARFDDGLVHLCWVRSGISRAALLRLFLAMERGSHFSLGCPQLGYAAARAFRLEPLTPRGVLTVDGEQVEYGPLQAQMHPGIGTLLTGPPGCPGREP
As to conditions: at 0.1 µM.

In test [12] the target is T2, Sphingosine kinase 2 (Homo sapiens). As to conditions: at 1 µM.
For test [13], the target named is Casein kinase II subunit alpha (Homo sapiens) (UniProt P68400). As to conditions: at 0.1 µM.
For test [14] the target is unchanged. To be noted: at 1 µM.
The target of test [15] is T3, Inhibitor of nuclear factor kappa-B kinase subunit alpha (Homo sapiens) (UniProt O15111).
T3 sequence (whole entry): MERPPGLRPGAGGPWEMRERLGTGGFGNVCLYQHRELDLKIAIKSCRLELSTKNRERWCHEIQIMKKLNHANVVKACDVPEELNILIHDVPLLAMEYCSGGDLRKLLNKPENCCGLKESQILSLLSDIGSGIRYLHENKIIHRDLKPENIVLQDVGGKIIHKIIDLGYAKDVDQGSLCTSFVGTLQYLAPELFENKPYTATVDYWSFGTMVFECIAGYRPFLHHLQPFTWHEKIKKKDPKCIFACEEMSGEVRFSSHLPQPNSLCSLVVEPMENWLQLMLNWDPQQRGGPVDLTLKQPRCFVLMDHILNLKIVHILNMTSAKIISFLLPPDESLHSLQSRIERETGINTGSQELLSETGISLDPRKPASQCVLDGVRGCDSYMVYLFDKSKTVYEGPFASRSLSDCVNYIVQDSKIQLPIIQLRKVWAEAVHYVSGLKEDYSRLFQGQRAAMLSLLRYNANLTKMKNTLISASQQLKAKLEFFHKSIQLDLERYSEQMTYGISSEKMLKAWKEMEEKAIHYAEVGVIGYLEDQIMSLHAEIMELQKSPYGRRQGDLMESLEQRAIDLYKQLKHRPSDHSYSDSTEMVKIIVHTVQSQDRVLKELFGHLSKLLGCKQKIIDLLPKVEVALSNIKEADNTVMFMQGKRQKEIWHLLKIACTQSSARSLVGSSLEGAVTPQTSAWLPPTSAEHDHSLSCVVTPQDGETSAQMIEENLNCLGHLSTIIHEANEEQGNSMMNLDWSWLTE
To be noted: at 0.1 µM.

For test [16], the target named is T3, Inhibitor of nuclear factor kappa-B kinase subunit alpha (Homo sapiens). To be noted: at 1 µM.
In test [17] the target is T4, Inhibitor of nuclear factor kappa-B kinase subunit beta (Homo sapiens) (UniProt O14920).
T4 sequence (whole entry): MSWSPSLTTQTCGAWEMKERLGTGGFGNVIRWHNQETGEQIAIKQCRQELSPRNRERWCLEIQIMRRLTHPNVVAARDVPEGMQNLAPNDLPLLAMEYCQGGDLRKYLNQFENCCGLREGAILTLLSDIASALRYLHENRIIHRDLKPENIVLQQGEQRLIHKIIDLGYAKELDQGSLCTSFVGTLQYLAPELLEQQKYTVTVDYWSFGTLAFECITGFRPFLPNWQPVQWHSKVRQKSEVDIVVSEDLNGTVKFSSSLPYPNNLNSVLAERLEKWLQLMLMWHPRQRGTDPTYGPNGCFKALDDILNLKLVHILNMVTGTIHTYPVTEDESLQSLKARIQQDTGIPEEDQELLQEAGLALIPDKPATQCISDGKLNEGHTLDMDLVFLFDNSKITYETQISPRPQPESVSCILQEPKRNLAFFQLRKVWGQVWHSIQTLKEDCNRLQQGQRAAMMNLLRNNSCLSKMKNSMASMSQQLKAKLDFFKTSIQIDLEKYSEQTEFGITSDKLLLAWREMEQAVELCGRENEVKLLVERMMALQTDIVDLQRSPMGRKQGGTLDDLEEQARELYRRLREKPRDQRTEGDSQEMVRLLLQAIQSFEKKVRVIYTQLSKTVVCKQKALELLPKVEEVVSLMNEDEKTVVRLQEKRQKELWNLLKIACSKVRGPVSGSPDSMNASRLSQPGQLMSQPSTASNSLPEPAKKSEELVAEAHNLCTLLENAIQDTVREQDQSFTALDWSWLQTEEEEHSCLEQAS
As to conditions: at 0.1 µM.

In test [18] the target is T4, Inhibitor of nuclear factor kappa-B kinase subunit beta (Homo sapiens). As to conditions: at 1 µM.
Test [19] deals with T5, Inhibitor of nuclear factor kappa-B kinase subunit epsilon (Homo sapiens) (UniProt Q14164).
T5 sequence (whole entry): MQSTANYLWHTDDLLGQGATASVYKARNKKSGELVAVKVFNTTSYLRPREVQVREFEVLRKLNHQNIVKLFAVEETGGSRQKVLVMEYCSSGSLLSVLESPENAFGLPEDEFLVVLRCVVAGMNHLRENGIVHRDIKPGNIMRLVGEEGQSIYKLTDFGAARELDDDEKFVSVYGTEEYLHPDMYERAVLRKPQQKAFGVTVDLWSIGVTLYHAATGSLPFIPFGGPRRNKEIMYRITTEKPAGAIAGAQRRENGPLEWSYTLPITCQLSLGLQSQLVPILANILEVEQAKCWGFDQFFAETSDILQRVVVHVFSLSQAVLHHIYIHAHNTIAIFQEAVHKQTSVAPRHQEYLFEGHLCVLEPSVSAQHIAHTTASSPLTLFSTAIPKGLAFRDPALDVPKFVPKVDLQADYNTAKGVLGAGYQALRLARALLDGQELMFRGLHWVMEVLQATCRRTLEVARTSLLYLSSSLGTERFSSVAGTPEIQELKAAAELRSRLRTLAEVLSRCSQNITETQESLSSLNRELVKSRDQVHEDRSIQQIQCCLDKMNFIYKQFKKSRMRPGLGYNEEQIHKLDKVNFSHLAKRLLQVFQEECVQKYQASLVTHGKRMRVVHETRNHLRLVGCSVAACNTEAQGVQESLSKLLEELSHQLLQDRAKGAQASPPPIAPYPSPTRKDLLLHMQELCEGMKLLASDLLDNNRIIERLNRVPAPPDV
As to conditions: at 0.1 µM.

The target in test [20] is T6, Mitogen-activated protein kinase 12 (Homo sapiens) (UniProt P53778).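 Note: values are averaged p38gamma kinase inhibition readings, compounds tested at 1 µM.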
T6 sequence (whole entry): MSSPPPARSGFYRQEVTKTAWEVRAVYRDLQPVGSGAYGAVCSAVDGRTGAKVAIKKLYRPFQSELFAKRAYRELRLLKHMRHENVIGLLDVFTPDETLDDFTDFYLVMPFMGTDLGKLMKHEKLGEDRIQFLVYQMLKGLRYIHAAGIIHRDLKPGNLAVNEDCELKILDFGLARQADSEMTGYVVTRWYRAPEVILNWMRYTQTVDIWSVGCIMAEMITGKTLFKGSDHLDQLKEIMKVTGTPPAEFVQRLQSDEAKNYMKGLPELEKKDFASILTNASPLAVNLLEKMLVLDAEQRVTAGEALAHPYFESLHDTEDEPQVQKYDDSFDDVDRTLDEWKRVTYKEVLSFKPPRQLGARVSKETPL
As to conditions: at 1 µM.

Structures are written as SMILES.

Sequence of SRSF protein kinase 1 (Homo sapiens) (Q96SB4 whole entry): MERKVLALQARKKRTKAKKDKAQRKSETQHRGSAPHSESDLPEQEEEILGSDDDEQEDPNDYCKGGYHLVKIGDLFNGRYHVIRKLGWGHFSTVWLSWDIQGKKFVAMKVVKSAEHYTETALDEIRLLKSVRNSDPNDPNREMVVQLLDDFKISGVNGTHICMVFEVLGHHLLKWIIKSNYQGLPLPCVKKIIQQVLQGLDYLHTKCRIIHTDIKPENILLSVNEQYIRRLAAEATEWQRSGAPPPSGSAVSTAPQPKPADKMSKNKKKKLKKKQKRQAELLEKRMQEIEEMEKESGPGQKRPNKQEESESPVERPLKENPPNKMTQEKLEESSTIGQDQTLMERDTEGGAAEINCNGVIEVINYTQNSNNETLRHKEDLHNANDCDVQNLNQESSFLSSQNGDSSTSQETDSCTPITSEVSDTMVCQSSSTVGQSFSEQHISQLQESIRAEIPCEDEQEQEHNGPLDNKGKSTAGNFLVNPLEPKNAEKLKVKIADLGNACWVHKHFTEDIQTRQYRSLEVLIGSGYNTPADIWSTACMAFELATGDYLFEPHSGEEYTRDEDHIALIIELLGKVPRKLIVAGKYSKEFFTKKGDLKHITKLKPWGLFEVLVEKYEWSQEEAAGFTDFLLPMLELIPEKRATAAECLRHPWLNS
Sequence of Phosphatidylinositol 4,5-bisphosphate 3-kinase catalytic subunit alpha isoform (Homo sapiens) (P42336 whole entry, canonical isoform): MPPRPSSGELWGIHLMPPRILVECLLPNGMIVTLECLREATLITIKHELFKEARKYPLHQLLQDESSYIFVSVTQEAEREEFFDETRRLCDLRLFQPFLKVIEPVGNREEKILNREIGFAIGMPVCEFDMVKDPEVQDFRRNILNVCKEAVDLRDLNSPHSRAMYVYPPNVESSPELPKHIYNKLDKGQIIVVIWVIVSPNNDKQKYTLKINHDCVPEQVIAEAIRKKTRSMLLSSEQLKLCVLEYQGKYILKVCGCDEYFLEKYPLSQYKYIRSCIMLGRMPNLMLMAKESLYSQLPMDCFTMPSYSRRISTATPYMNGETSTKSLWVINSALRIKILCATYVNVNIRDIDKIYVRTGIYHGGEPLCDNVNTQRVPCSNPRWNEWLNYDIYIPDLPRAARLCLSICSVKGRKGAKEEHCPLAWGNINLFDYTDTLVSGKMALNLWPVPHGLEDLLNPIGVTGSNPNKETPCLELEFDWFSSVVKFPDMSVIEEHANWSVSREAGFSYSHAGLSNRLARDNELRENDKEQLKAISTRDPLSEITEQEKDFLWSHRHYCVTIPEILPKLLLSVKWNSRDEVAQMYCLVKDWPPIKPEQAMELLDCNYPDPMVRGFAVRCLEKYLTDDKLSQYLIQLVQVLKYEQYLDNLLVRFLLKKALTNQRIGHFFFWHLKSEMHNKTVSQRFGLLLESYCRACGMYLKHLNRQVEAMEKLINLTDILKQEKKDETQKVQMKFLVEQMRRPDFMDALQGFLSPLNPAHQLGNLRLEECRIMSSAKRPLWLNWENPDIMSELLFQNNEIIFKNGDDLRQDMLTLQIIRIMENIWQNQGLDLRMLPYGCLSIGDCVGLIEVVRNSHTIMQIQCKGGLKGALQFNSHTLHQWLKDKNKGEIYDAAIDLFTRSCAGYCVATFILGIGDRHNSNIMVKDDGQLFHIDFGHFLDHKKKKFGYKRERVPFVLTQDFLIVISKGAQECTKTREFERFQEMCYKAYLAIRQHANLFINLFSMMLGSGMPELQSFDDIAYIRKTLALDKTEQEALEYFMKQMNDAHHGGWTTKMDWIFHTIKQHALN
Sequence of Casein kinase II subunit alpha (Homo sapiens) (P68400 whole entry, looked up): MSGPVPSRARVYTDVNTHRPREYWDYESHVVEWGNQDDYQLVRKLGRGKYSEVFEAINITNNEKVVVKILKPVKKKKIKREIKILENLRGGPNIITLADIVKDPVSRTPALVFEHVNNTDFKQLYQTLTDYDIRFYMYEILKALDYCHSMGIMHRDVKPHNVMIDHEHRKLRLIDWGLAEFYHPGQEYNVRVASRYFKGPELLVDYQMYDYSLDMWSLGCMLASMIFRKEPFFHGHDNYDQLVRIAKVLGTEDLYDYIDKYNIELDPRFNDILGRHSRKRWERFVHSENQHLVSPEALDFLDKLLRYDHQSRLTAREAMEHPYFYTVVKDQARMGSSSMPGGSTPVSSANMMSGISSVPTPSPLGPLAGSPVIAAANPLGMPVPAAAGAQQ
Sequence of Sphingosine kinase 1 (Homo sapiens) (Q9NYA1 whole entry): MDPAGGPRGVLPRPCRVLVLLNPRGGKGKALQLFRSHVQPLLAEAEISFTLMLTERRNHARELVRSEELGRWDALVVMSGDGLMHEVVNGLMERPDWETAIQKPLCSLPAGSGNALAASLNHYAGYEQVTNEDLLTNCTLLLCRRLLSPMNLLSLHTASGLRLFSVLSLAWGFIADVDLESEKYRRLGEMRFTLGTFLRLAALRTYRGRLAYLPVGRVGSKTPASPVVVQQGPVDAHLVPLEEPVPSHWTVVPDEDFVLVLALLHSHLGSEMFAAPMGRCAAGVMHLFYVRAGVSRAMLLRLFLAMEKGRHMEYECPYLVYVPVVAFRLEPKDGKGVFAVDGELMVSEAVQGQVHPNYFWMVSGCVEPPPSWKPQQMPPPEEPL
Sequence of Phosphatidylinositol 4-kinase beta (Homo sapiens) (Q9UBF8 2-816 limits assumed): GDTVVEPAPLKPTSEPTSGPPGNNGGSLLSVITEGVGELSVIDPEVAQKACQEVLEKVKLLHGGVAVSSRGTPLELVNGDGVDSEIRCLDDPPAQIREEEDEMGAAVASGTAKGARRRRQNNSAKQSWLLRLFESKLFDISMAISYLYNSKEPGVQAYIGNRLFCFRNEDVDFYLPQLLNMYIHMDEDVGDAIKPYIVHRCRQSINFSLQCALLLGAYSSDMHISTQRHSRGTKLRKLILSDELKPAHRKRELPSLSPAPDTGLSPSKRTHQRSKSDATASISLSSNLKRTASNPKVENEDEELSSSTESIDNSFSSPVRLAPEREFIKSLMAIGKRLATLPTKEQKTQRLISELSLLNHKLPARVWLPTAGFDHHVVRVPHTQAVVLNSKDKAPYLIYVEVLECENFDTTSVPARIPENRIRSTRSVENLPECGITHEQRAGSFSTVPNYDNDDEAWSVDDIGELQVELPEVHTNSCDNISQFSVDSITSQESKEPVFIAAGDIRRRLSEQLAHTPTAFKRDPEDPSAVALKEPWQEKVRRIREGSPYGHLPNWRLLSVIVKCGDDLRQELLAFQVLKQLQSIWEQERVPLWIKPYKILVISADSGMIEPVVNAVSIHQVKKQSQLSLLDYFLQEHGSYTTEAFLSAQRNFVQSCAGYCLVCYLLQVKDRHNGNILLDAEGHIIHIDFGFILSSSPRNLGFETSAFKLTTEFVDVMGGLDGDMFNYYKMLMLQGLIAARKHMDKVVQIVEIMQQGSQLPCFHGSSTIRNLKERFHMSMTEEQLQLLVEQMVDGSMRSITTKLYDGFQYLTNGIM

As to `CCc1ccc(Oc2nccc(-c3c(-c4ccc(F)cc4)ncn3C3CCNCC3)n2)cc1`, the inhibition (commonly the change of the read-out against control, counted positive when it falls) was -2.85% in test [1]; -3.81% in test [2]; 3.74% in test [3]; 3.81% in test [4]; 1.87% in test [5]; 6.26% in test [6]. In addition, the inhibition in test [7] was 3.17%; in test [8], 2.82%; in test [9], 1.33%; in test [10], 11.5%; in [11], 1.25%; in test [12], 0.72%. Further, the inhibition in [13] is 3.17%; in [14], 4.14%; in [15], -3.32%; in [16], -1.04%; in test [17], 3.54%; in test [18] it was 4.07%. The inhibition in test [19] was 8.2%.

Take `COc1ccc2cc(-c3c(-c4ccncc4)nc(-c4ccc(S(C)(=O)=O)cc4C)n3C)ccc2c1`: the inhibition was 3.33% in [20]; -2.04% in [1]; -2.87% in test [2]; 3.62% in test [3]; 3.55% in [4]; 1.31% in test [5]. In addition, the inhibition was 1.59% in [6]; 0.34% in test [8]; 2.55% in test [9]; -0.37% in test [10]; -0.27% in test [11]; 4.01% in test [12]. The inhibition in [13] is 3.63%; in [14] it was 4.57%; in test [15], -0.1%; in [16], 3.23%; in [17], 6.82%; in test [18], 7.83%. Also, the inhibition in [19] came to 6.25%.

As to `O=C1Nc2ccccc2/C1=C/Nc1ccc(-n2cncn2)cc1`, the inhibition in [20] is 3.66%; in test [1], -1.28%; in test [2] it was 1.26%; in test [3], 3.26%; in test [4], 3.95%; in test [5], 1.81%. Besides, the inhibition in test [6] is 2.88%; in test [8], -9.88%; in [9], 1.74%; in [10] it was -4.72%; in test [11] it was -0.36%; in test [12], 1.3%. For the same compound, the inhibition came out at 7.12% in [13]; 12.8% in test [14]; 11.8% in test [15]; 2.05% in test [16]; 9.35% in test [17]; 11.4% in [18]. In addition, the inhibition in test [19] worked out at 7.57%.
